Source: PubChem (National Center for Advancing Translational Sciences (NCATS))
GLP-1R agonist: qHTS of GLP-1 Receptor Agonists | Glucagon-like peptide 1 receptor (Homo sapiens), P43220 | HEK293 GLP-1R CRE-luciferase, luminescence, 4-6 h; cells express a hypersensitive GLP-1R form | Potency, µM (series often up to 45.6 µM), without a hit: at the top dose activation, most hits filed as activators | hit rate 0.007% among 380,000; further: % of control where 0% means no effect
Target sequence (P43220 whole entry, looked up): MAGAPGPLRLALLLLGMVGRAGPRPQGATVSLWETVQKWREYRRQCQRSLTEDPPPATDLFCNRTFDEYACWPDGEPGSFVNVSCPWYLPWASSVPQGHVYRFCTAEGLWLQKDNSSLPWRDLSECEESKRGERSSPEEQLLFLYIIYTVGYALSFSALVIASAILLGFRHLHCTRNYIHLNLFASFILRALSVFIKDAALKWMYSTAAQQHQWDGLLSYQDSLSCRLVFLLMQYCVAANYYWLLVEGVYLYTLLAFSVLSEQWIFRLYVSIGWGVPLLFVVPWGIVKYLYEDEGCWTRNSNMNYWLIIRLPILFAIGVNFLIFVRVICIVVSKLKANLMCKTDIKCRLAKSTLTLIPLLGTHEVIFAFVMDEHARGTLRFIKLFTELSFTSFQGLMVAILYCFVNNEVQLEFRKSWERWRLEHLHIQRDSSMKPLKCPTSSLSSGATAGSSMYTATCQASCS
mIDH1 inhibitor: qHTS for Inhibitors of mutant isocitrate dehydrogenase 1 (IDH1): qHTS. IDH1-R132H enzyme, NADPH consumption, diaphorase/resazurin fluorescence. Potency, µM (series often up to 76.6 µM), for the others: at the highest dose activity change, negative = inhibition, usual class: inhibitors. AID 602179, 2012. hit rate 0.093% among 390,000; further: on the % scale 0 is the no-effect control and ±100 the full control effect; nearly all actives have a fitted effect of over 65% in size
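IDH1-R132H (0.5 ug/mL) preincubated 30 min with compound, then NADPH (0.016 mM) and alpha-KG (2 mM) added; 80 min at RT, pH 7.5. Remaining NADPH coupled via diaphorase/resazurin to fluorescence (540/590 nm); concentration-response curves normalized to no-enzyme control.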
GLP1R inv ag: qHTS of GLP-1 Receptor Inverse Agonists (Inhibition Mode). Glucagon-like peptide 1 receptor (Homo sapiens), P43220. HEK293 GLP-1R CRE-luciferase, luminescence, 24 h; GLP-1R form is constitutively active. Potency, µM (top dose mostly 38.3 µM), for the others: at the top dose activity change, negative = inhibition, most hits filed as inhibitors. hit rate 1.6% among 410,000. AID 624417, 2012; further: on the % scale 0 is the no-effect control and ±100 the full control effect; nearly all actives have a fitted effect of over 55% in size
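Using stably transfected HEK293 (constitutively active GLP-1R, cAMP-luciferase reporter), compounds were incubated 24 hr and luciferase measured by luminescence.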
rTrxR1 inhibitor: qHTS Assay for Inhibitors of Mammalian Selenoprotein Thioredoxin Reductase 1 (TrxR1): qHTS. recombinant rTrxR1, NADPH fluorescence consumption, selenite substrate. Thioredoxin reductase 1, cytoplasmic (Rattus norvegicus), O89049. Potency, µM (titrated, usually from 114 µM), inactives show at the highest dose activity change, negative = inhibition, most hits filed as inhibitors. hit rate 1% among 390,000; further: on the % scale 0 is the no-effect control and ±100 the full control effect; nearly all actives have a fitted effect of over 65% in size
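Rat TrxR1 (90 nM in the dispensed reagent) was pre-reduced with 400 uM NADPH for 5 min at room temperature, then incubated with compound for 15 min. After 400 uM selenite was added, NADPH fluorescence (Ex 340/Em 450 nm) was followed for 8 min.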
TrxR1 substrate: qHTS Assay for Substrates of Mammalian Selenoprotein Thioredoxin Reductase 1 (TrxR1): qHTS | Thioredoxin reductase 1, cytoplasmic (Rattus norvegicus), O89049 | purified TrxR1 substrate turnover, NADPH consumption readout | Potency, µM (titrated, usually from 114 µM), inactives show top-dose activity change, negative = substrate turnover | hit rate 0.01% among 390,000; further: on the % scale 0 is the no-effect control and ±100 the full control effect; nearly all actives have a fitted effect of over 50% in size
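Rat TrxR1, dispensed at 90 nM, was prereduced with 400 uM NADPH (final) for 5 min at ~22 deg C, then incubated with compound 15 min before 400 uM selenite. A first-read NADPH fluorescence drop versus no-compound background flagged substrates.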
HEK293 tox: qHTS of GLP-1 Receptor Inverse Agonists: Cytotox Screen | HEK293 cAMP-luciferase reporter cells, luminescence, 24 h | Potency, µM (doses to about 38.3 µM), for inactives: top-dose activity change, negative = inhibition, most hits filed as inhibitors | hit rate 0.13% among 410,000;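 further: loss of luciferase light is scored as toxicity; on the % scale 0 is the no-effect control and ±100 the full control effect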
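Luminescence readout: signal drop marks cytotoxicity. Plated cells grew 12 h at 37 °C, 5% CO2, received 23 nL compound for 24 h, then got luciferase reagent, read after 12 min at RT.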
Starred values were filed as active, the others as inactive; [ ] = dose if it differs, or a comment. In the library only some 2.7% were active in any assay of this set; here they are far more common. The call rests on the fitted dose curve; in most records, active means well fitted curve in the direction sought with a large enough effect; inconclusive means small, poorly fitted or top-dose-only effect, or another doubt; inactive means no such curve, though single readings can be large; an effect the other way counts as inactive or inconclusive. Potency means the concentration at half of the fitted maximal effect.

`CCc1ccc(C(=O)c2cn(CC(=O)Nc3cccc(OC)c3)c3cc4c(cc3c2=O)OCO4)cc1` gave GLP-1R agonist -1%, mIDH1 inhibitor 2%, GLP1R inv ag -26%, rTrxR1 inhibitor 12%, TrxR1 substrate -2% and HEK293 tox 1%.
For Cc1cc(SCC(=O)c2ccc(O)c(O)c2)n2nc(C)c(-c3ccccc3)c2n1 the results were GLP-1R agonist 16%, mIDH1 inhibitor -4%, GLP1R inv ag 11µM*, rTrxR1 inhibitor 9%, TrxR1 substrate 0% and HEK293 tox inconclusive.
Screening Cc1cccc(N2CCN(C(=O)CN3CCSc4ccccc43)CC2C)c1 (stereo unspecified) returned GLP-1R agonist 7%, mIDH1 inhibitor -6%, GLP1R inv ag inconclusive, rTrxR1 inhibitor 22%[57.1 µM], TrxR1 substrate 0%[57.1 µM] and HEK293 tox -1%.
`CCN1C(=O)[C@@H]2[C@@H](c3ccc(-c4ccc(F)cc4)cc3)N3CCC[C@@]3(C(=O)OC)[C@@H]2C1=O` gave GLP-1R agonist -2%, mIDH1 inhibitor 3%, GLP1R inv ag -21%, rTrxR1 inhibitor 10%[57.1 µM], TrxR1 substrate -7% and HEK293 tox 2%.
Screening COc1ccc(C/C(N)=N/OC(=O)c2ccc(Cl)cc2)cc1 returned GLP-1R agonist 12%, mIDH1 inhibitor -8%, GLP1R inv ag -1%, rTrxR1 inhibitor 16%, TrxR1 substrate 6% and HEK293 tox -8%.
For O=S(=O)(Nc1ccc2nc(-c3ccc(F)cc3)oc2c1)c1ccccc1 the results were GLP1R inv ag -28%, rTrxR1 inhibitor 22%, TrxR1 substrate 2% and HEK293 tox 1%.
Screening CC(=O)Nc1cccc(-c2nnc(SCC(=O)c3cc([N+](=O)[O-])ccc3Cl)o2)c1 returned GLP-1R agonist 4%, mIDH1 inhibitor -13%, GLP1R inv ag -3%, rTrxR1 inhibitor -11%, TrxR1 substrate -4% and HEK293 tox -3%.
Screening O=C(c1ccccc1F)N(Cc1nc2ccccc2c(=O)[nH]1)C1CCCC1 returned GLP-1R agonist -3%, mIDH1 inhibitor 4%, GLP1R inv ag 10µM*, rTrxR1 inhibitor 30%, TrxR1 substrate 3% and HEK293 tox inconclusive.
Screening COc1cc(OC)c(OC)cc1/C=c1\[nH]c(=O)/c(=C/c2cc(OC)c(OC)cc2OC)[nH]c1=O returned rTrxR1 inhibitor 1% and TrxR1 substrate 4%.
For C=CCc1cc(C=O)cc(OC)c1OCc1ccc(Cl)cc1 the results were GLP-1R agonist 2%, mIDH1 inhibitor 14%, GLP1R inv ag 10µM*, rTrxR1 inhibitor 8%[57.1 µM], TrxR1 substrate -7%[57.1 µM] and HEK293 tox -5%.
O=C(N/N=C/c1ccc(OC(F)F)cc1OC(F)F)NC1CCCCC1 was read as GLP-1R agonist 23%, mIDH1 inhibitor 6%, GLP1R inv ag 4.5µM*, rTrxR1 inhibitor 14%[57.1 µM], TrxR1 substrate 5%[57.1 µM] and HEK293 tox -8%.
For CCN(CC)c1ccc2nc3ccccc3[n+](CC)c2c1 the results were GLP-1R agonist -1%, mIDH1 inhibitor 12%, GLP1R inv ag inconclusive, rTrxR1 inhibitor -26%, TrxR1 substrate -11% and HEK293 tox 11µM*.
`COc1cc(CNCc2ccccc2Cl)ccc1OCC(=O)NC1CCCCC1` gave GLP-1R agonist 13%, mIDH1 inhibitor 0%, GLP1R inv ag 10µM*, rTrxR1 inhibitor 29%, TrxR1 substrate 3% and HEK293 tox -26%.
`Brc1cccc(Cn2c(-c3cncs3)nc3ccccc32)c1` gave GLP-1R agonist 21%, mIDH1 inhibitor 2%, GLP1R inv ag 0%, rTrxR1 inhibitor -1%, TrxR1 substrate 4% and HEK293 tox -10%.
`CCOc1ccccc1N(C)C(=O)C1CCCN(c2ncnc3onc(-c4ccc(F)cc4)c23)C1` (stereo unspecified) gave mIDH1 inhibitor -6%, GLP1R inv ag 2%, rTrxR1 inhibitor 13%, TrxR1 substrate 0% and HEK293 tox 2%.
For Cc1cccc(-c2nc(CSc3nncn4c3cc3oc(C)cc34)c(C)o2)c1 the results were mIDH1 inhibitor 0%, GLP1R inv ag 1%, rTrxR1 inhibitor -7%, TrxR1 substrate 0% and HEK293 tox -3%.
For Cc1ccc(NC(=O)CSC2=C(C#N)C(c3ccc4c(c3)OCO4)C3=C(CCCC3=O)N2)c(C)c1 (stereo unspecified) the results were GLP-1R agonist -5%, mIDH1 inhibitor 10%, GLP1R inv ag inconclusive, rTrxR1 inhibitor 28µM*, TrxR1 substrate -4% and HEK293 tox -14%.
Screening CCC(C(=O)N1CCN(c2ccccc2)CC1)n1nc(C)c2sc3ccccc3c2c1=O (stereo unspecified) returned mIDH1 inhibitor -4%, GLP1R inv ag -8%, rTrxR1 inhibitor 20%, TrxR1 substrate 10% and HEK293 tox 11%.
Screening CCn1cc2nc(SCc3ccc(F)cc3)n(CCc3ccccc3)c(=O)c2n1 returned mIDH1 inhibitor -13%, GLP1R inv ag 7.9µM*, rTrxR1 inhibitor 20%[57.1 µM], TrxR1 substrate 1%[57.1 µM] and HEK293 tox 1%.
For COCCN1C=C2C(=O)C(C)(OC(=O)CCC(=O)OC)C(=O)C(Br)=C2C=C1c1ccc(OC)cc1 (stereo unspecified) the results were GLP-1R agonist 0%, mIDH1 inhibitor 19%, GLP1R inv ag 16%, rTrxR1 inhibitor -7%, TrxR1 substrate inconclusive and HEK293 tox -1%.
`Cc1c(C(=O)N2CCOCC2)[nH]c2c1C(=O)CC(c1ccccc1Cl)C2` (stereo unspecified) gave GLP-1R agonist 0%, mIDH1 inhibitor -4%, GLP1R inv ag inconclusive, rTrxR1 inhibitor -5%, TrxR1 substrate 5% and HEK293 tox 5.6µM*.
O=C1CC(=O)OC(c2ccc([N+](=O)[O-])cc2)O1 was read as GLP-1R agonist -14%, mIDH1 inhibitor -4%, GLP1R inv ag inconclusive and HEK293 tox 5µM*.
